Numbering of substitutions follows the chain as printed.

Targets include ALX4 (Homo sapiens, UniProt Q9H161 200-286); HOXA4 (Homo sapiens, UniProt Q00056 201-287, W262F); HOXA2 (Homo sapiens, UniProt O43364 129-215, R185T).
What all share (assay): PBM; 200 nM protein, PBS
Common to all, as to settings: dsDNA, one strand shown

Assay [1] deals with T1, PAX4 (Homo sapiens, UniProt O43316 9-242, R200K).
T1 sequence: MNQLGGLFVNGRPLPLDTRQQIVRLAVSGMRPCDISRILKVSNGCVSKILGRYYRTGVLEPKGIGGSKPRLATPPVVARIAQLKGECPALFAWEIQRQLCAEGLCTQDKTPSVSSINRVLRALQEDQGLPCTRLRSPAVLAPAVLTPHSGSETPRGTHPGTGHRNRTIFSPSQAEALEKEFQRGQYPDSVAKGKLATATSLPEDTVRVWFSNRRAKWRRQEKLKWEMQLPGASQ

Assay [2] addresses PRRX1 (Homo sapiens, UniProt P54821 80-166, F113S).
The target in assay [3] is T2, PAX4 (Homo sapiens, UniProt O43316 9-242, R200Q).
T2 sequence: T1 sequence with K192Q

Assay [4] has as its target T3, PAX4 (Homo sapiens, UniProt O43316 9-242, F177V).
T3 sequence: T1 sequence with F169V, K192R

Assay [5] deals with MSX2 (Homo sapiens, UniProt P35548 130-214).
In assay [6] the target is T4, PAX4 (Homo sapiens, UniProt O43316 9-242, F177Y).
T4 sequence: T1 sequence with F169Y, K192R

Assay [7] has as its target MSX2 (Homo sapiens, UniProt P35548 130-214, F161Y).
The target of assay [8] is PRRX1 (Homo sapiens, UniProt P54821 80-166).
Assay [9] concerns the target T5, VENTX (Homo sapiens, UniProt O95231 78-163, R121Q).
T5 sequence: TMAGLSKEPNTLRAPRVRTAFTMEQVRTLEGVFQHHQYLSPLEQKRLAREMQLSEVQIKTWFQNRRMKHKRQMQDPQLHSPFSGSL

Assay [10] concerns the target T6, VENTX (Homo sapiens, UniProt O95231 78-163, Y115F).
T6 sequence: T5 sequence with Y38F, Q44R

For assay [11], the target named is VAX1 (Homo sapiens, UniProt Q5SQQ9 86-172, T142I).
The target of assay [12] is VAX1 (Homo sapiens, UniProt Q5SQQ9 86-172, K157R).
Sequence of VAX1 (Homo sapiens, UniProt Q5SQQ9 86-172, K157R) (Q5SQQ9 86-172 K157R): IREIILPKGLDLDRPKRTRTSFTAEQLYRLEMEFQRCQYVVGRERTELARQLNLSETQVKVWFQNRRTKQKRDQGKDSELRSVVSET

Sequence of PRRX1 (Homo sapiens, UniProt P54821 80-166, F113S) (P54821 80-166 F113S): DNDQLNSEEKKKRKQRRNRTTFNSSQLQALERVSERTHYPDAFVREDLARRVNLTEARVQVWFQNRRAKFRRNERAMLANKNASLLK
Sequence of ALX4 (Q9H161 200-286): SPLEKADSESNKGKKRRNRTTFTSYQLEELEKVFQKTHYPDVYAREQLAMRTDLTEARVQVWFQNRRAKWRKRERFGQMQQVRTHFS
Sequence of HOXA2 (O43364 129-215 R185T): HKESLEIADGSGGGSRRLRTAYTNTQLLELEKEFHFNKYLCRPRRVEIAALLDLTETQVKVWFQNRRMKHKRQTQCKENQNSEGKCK
Sequence of PRRX1 (Homo sapiens, UniProt P54821 80-166) (P54821 80-166): as the sequence (P54821 80-166 F113S) above, with S34F counted along it
Sequence of MSX2 (Homo sapiens, UniProt P35548 130-214) (P35548 130-214): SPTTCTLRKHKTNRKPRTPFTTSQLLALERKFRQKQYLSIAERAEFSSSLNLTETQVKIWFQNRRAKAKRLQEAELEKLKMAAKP
Sequence of HOXA4 (Q00056 201-287 W262F): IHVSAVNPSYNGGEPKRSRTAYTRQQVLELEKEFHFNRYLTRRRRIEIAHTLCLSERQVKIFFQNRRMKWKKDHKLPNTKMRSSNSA
Sequence of MSX2 (Homo sapiens, UniProt P35548 130-214, F161Y) (P35548 130-214 F161Y): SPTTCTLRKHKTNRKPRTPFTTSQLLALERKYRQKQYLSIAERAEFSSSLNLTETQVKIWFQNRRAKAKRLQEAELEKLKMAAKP
Sequence of VAX1 (Homo sapiens, UniProt Q5SQQ9 86-172, T142I) (Q5SQQ9 86-172 T142I): as the sequence (Q5SQQ9 86-172 K157R) above, with T57I, R72K counted along it

Regarding AATTAAAT, the binding signal was 13.9 upbm affinity estimate (log intensity, higher = more binding, comparable within an allelic series) in the assay with ALX4; 11.8 upbm affinity estimate (log intensity, higher = more binding, comparable within an allelic series) in the assay with PAX4 [1]; 11.3 upbm affinity estimate (log intensity, higher = more binding, comparable within an allelic series) with PRRX1 [2]; 12.2 upbm affinity estimate (log intensity, higher = more binding, comparable within an allelic series) in the assay with PAX4 [3]; 10.8 upbm affinity estimate (log intensity, higher = more binding, comparable within an allelic series) with PAX4 [4]; 13.6 upbm affinity estimate (log intensity, higher = more binding, comparable within an allelic series) in the assay with MSX2 [5]. Besides, the binding signal with PAX4 [6] was 11.3 upbm affinity estimate (log intensity, higher = more binding, comparable within an allelic series); with MSX2 [7], 13.1 upbm affinity estimate (log intensity, higher = more binding, comparable within an allelic series); in the assay with HOXA4, 11.4 upbm affinity estimate (log intensity, higher = more binding, comparable within an allelic series); with PRRX1 [8], 13.4 upbm affinity estimate (log intensity, higher = more binding, comparable within an allelic series).
With ATTAATGC, the binding signal with PAX4 [1] is 11.7 upbm affinity estimate (log intensity, higher = more binding, comparable within an allelic series); with PAX4 [3], 11.7 upbm affinity estimate (log intensity, higher = more binding, comparable within an allelic series); in the assay with PAX4 [4], 10.4 upbm affinity estimate (log intensity, higher = more binding, comparable within an allelic series); with PAX4 [6], 11 upbm affinity estimate (log intensity, higher = more binding, comparable within an allelic series).
On to AATTATAA, for which the binding signal is 13.7 upbm affinity estimate (log intensity, higher = more binding, comparable within an allelic series) with ALX4; 11.4 upbm affinity estimate (log intensity, higher = more binding, comparable within an allelic series) in the assay with PRRX1 [2]; 13.4 upbm affinity estimate (log intensity, higher = more binding, comparable within an allelic series) with MSX2 [5]; 13 upbm affinity estimate (log intensity, higher = more binding, comparable within an allelic series) in the assay with MSX2 [7]; 13.3 upbm affinity estimate (log intensity, higher = more binding, comparable within an allelic series) with PRRX1 [8].
Regarding CCAATTAG, the binding signal in the assay with VENTX [9] was 12.3 upbm affinity estimate (log intensity, higher = more binding, comparable within an allelic series); with ALX4 it was 14.1 upbm affinity estimate (log intensity, higher = more binding, comparable within an allelic series); with PAX4 [1], 11.7 upbm affinity estimate (log intensity, higher = more binding, comparable within an allelic series); with PRRX1 [2], 11.2 upbm affinity estimate (log intensity, higher = more binding, comparable within an allelic series); with VENTX [10], 11.9 upbm affinity estimate (log intensity, higher = more binding, comparable within an allelic series); with HOXA2, 12.9 upbm affinity estimate (log intensity, higher = more binding, comparable within an allelic series). In addition, the binding signal in the assay with PAX4 [3] is 12.2 upbm affinity estimate (log intensity, higher = more binding, comparable within an allelic series); with PAX4 [4], 10.4 upbm affinity estimate (log intensity, higher = more binding, comparable within an allelic series); with MSX2 [5], 14 upbm affinity estimate (log intensity, higher = more binding, comparable within an allelic series); with PAX4 [6], 10.8 upbm affinity estimate (log intensity, higher = more binding, comparable within an allelic series); with MSX2 [7], 13.7 upbm affinity estimate (log intensity, higher = more binding, comparable within an allelic series); with VAX1 [11], 12.6 upbm affinity estimate (log intensity, higher = more binding, comparable within an allelic series). In addition, the binding signal with PRRX1 [8] is 13.4 upbm affinity estimate (log intensity, higher = more binding, comparable within an allelic series); in the assay with VAX1 [12] it was 12.9 upbm affinity estimate (log intensity, higher = more binding, comparable within an allelic series).
On to CAAATTAA, for which the binding signal with ALX4 is 13.7 upbm affinity estimate (log intensity, higher = more binding, comparable within an allelic series); with PAX4 [1], 11.8 upbm affinity estimate (log intensity, higher = more binding, comparable within an allelic series); with PRRX1 [2], 11 upbm affinity estimate (log intensity, higher = more binding, comparable within an allelic series); with PAX4 [3], 12.2 upbm affinity estimate (log intensity, higher = more binding, comparable within an allelic series); with PAX4 [4] it was 10.5 upbm affinity estimate (log intensity, higher = more binding, comparable within an allelic series); with PAX4 [6] it was 11.1 upbm affinity estimate (log intensity, higher = more binding, comparable within an allelic series). For the same sequence, in the assay with PRRX1 [8], the binding signal is 13.2 upbm affinity estimate (log intensity, higher = more binding, comparable within an allelic series).
Take CCAATTAC: the binding signal with ALX4 is 13.8 upbm affinity estimate (log intensity, higher = more binding, comparable within an allelic series); with PRRX1 [2], 11.1 upbm affinity estimate (log intensity, higher = more binding, comparable within an allelic series); with MSX2 [5], 13.9 upbm affinity estimate (log intensity, higher = more binding, comparable within an allelic series); in the assay with MSX2 [7], 13.5 upbm affinity estimate (log intensity, higher = more binding, comparable within an allelic series); with PRRX1 [8], 13.4 upbm affinity estimate (log intensity, higher = more binding, comparable within an allelic series).
With AATTAGTA, the binding signal with VENTX [9] was 11.7 upbm affinity estimate (log intensity, higher = more binding, comparable within an allelic series); in the assay with ALX4, 13.7 upbm affinity estimate (log intensity, higher = more binding, comparable within an allelic series); with PAX4 [1], 11.7 upbm affinity estimate (log intensity, higher = more binding, comparable within an allelic series); with PRRX1 [2], 11.1 upbm affinity estimate (log intensity, higher = more binding, comparable within an allelic series); with VENTX [10], 11.5 upbm affinity estimate (log intensity, higher = more binding, comparable within an allelic series); in the assay with PAX4 [3] it was 11.9 upbm affinity estimate (log intensity, higher = more binding, comparable within an allelic series). For the same sequence, the binding signal with PAX4 [4] is 10.5 upbm affinity estimate (log intensity, higher = more binding, comparable within an allelic series); in the assay with MSX2 [5] it was 13.3 upbm affinity estimate (log intensity, higher = more binding, comparable within an allelic series); with PAX4 [6] it was 10.9 upbm affinity estimate (log intensity, higher = more binding, comparable within an allelic series); with MSX2 [7], 12.9 upbm affinity estimate (log intensity, higher = more binding, comparable within an allelic series); with HOXA4, 11.5 upbm affinity estimate (log intensity, higher = more binding, comparable within an allelic series).
GCCAATTA: the binding signal with VENTX [9] was 11.8 upbm affinity estimate (log intensity, higher = more binding, comparable within an allelic series); in the assay with ALX4 it was 14 upbm affinity estimate (log intensity, higher = more binding, comparable within an allelic series); in the assay with PRRX1 [2], 11.2 upbm affinity estimate (log intensity, higher = more binding, comparable within an allelic series); in the assay with VENTX [10], 11.5 upbm affinity estimate (log intensity, higher = more binding, comparable within an allelic series); in the assay with HOXA2, 12.6 upbm affinity estimate (log intensity, higher = more binding, comparable within an allelic series); with PAX4 [3], 11.9 upbm affinity estimate (log intensity, higher = more binding, comparable within an allelic series). In addition, the binding signal with MSX2 [5] is 14 upbm affinity estimate (log intensity, higher = more binding, comparable within an allelic series); in the assay with MSX2 [7], 13.6 upbm affinity estimate (log intensity, higher = more binding, comparable within an allelic series); in the assay with VAX1 [11] it was 12.4 upbm affinity estimate (log intensity, higher = more binding, comparable within an allelic series); in the assay with PRRX1 [8] it was 13.3 upbm affinity estimate (log intensity, higher = more binding, comparable within an allelic series); with VAX1 [12], 12.6 upbm affinity estimate (log intensity, higher = more binding, comparable within an allelic series).
Turning to AATTAGCA, the binding signal is 11.7 upbm affinity estimate (log intensity, higher = more binding, comparable within an allelic series) with VENTX [9]; 13.6 upbm affinity estimate (log intensity, higher = more binding, comparable within an allelic series) with ALX4; 11.6 upbm affinity estimate (log intensity, higher = more binding, comparable within an allelic series) in the assay with PAX4 [1]; 11 upbm affinity estimate (log intensity, higher = more binding, comparable within an allelic series) in the assay with PRRX1 [2]; 11.5 upbm affinity estimate (log intensity, higher = more binding, comparable within an allelic series) with VENTX [10]; 12.4 upbm affinity estimate (log intensity, higher = more binding, comparable within an allelic series) with HOXA2. In addition, the binding signal was 11.9 upbm affinity estimate (log intensity, higher = more binding, comparable within an allelic series) with PAX4 [3]; 10.5 upbm affinity estimate (log intensity, higher = more binding, comparable within an allelic series) with PAX4 [4]; 10.9 upbm affinity estimate (log intensity, higher = more binding, comparable within an allelic series) in the assay with PAX4 [6]; 11.5 upbm affinity estimate (log intensity, higher = more binding, comparable within an allelic series) with HOXA4; 13.2 upbm affinity estimate (log intensity, higher = more binding, comparable within an allelic series) in the assay with PRRX1 [8].

For the origin of these results see paper PMC11006913.
